Test [1] deals with Cytochrome P450 1A2 (Homo sapiens) (UniProt P05177). The test can be described thus: p450-cyp1a2 (AID 410; calls by dose curve; also: potency is read from the fitted curve at half-maximal effect). To be noted: recombinant CYP1A2, luciferin-ME demethylation, luminescence; series mostly up to 57 µM. An outline of the steps: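 Luminescent demethylation readout: Luciferin-ME (100uM, equal to Km) turned over by 20nM CYP1A2 for 60 min at room temperature after NADPH regeneration addition, following 10 min compound preincubation. Normalization used 57 uM furafylline as full inhibition.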
Cytochrome P450 1A2 (Homo sapiens), sequence (P05177 whole entry, looked up): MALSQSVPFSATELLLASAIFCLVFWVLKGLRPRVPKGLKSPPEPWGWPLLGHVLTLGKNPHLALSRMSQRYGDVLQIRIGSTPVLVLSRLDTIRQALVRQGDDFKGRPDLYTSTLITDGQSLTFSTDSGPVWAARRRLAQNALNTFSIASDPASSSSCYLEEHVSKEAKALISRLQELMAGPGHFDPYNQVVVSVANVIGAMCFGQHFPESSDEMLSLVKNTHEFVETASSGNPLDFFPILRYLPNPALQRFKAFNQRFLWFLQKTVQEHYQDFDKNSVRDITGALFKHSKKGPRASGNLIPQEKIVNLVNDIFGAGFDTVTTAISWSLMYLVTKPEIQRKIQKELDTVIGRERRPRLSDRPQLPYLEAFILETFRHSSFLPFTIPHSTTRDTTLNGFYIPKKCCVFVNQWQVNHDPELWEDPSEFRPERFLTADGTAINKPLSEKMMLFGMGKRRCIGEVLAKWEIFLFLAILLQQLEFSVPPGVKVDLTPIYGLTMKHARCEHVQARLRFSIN

Test [2] is described as follows: Stat Signaling Pathway (AID 446; active = well fitted curve in either direction with a large enough effect, not every such curve was filed as active;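 also: ME-180 cervical cancer cells given 40 pM IL-6 alongside compound; SIE-controlled beta-lactamase reporter measured as 460/530 nm FRET emission ratio; % is scaled to controls: 0 for no effect and ±100 for the full control effect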). To be noted: ME-180 (cervical carcinoma) SIE beta-lactamase reporter, IL-6 stimulated, 5 h; series mostly up to 7.69 µM. An outline of the steps:
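Normalization used AC90 stimulation (300 pM IL-6) and AC90 inhibition (125 nM pan-JAK inhibitor at 40 pM IL-6). The underlying signal is SIE-driven beta-lactamase in ME-180 cells after 5 h IL-6 exposure with compound.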

Test [3] deals with 3',5'-cyclic-AMP phosphodiesterase 4B (Homo sapiens) (UniProt Q07343). The test can be described thus: qHTS Assay for Inhibitors of PDE-IV (AID 607; active = well fitted activation curve with a large enough effect in the main read-out, with a control signal flat, not every such curve was filed as active; also: % of control where 0% means no effect). To be noted: HEK293 ACTOne CNG channel cells, membrane potential fluorescence; series mostly up to 22.9 µM. An outline of the steps:
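HEK293 ACTOne cells with CNG channel (1000/well), endogenous PDE4; membrane potential dye, compounds up to 22.9 uM final. Fluorescence Ex 535/Em 590; RO 20-1724 (100 uM final) as reference.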

Test [4] concerns the target Cytochrome P450 3A4 (Homo sapiens) (UniProt P08684). In words: qHTS Assay for Inhibitors and Substrates of Cytochrome P450 3A4 (AID 884). Also: potency is read from the fitted curve at half-maximal effect; nearly all actives have a fitted effect of over 50% in size. To be noted: recombinant CYP3A4, Luciferin-PPXE luminescence; series mostly up to 57.1 µM. An outline of the steps: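 Luminescent readout of luciferin produced by CYP3A4 (20 nM) dealkylation of Luciferin-PPXE, 25 uM (its KM). NADPH-driven reaction ran 60 min at RT after 10 min compound preincubation; data scaled to 57 uM ketoconazole as 100% inhibition.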

Test [5] shares this target. In words: qHTS Assay for Activators of Cytochrome P450 3A4 (AID 885). Also: nearly all actives have a fitted effect of over 65% in size. To be noted: recombinant CYP3A4, Luciferin-PPXE luminescence, 60 min; series mostly up to 57.1 µM. An outline of the steps:
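Human CYP3A4 dealkylates Luciferin-PPXE to luciferin, which luciferase detection converts to light. Substrate was at its KM (25uM), buffer 200mM KPO4, reaction 60 min at RT.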

For test [6], the target named is Cytochrome P450 2D6 (Homo sapiens) (UniProt P10635). The test can be described thus: qHTS Assay for Inhibitors and Substrates of Cytochrome P450 2D6 (AID 891). Also: potency is read from the fitted curve at half-maximal effect; nearly all actives have a fitted effect of over 60% in size. To be noted: recombinant CYP2D6, luciferin-ME EGE luminescence; series mostly up to 57.1 µM. An outline of the steps: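 Luminescent read-out of luciferin formed by 5 nM human CYP2D6 demethylating 30 uM Luciferin-ME EGE (Km level) over 60 min at room temperature after NADPH regeneration addition. Data normalized to full inhibition by 1.43 uM quinidine.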
Cytochrome P450 2D6 (Homo sapiens), sequence (P10635 whole entry, looked up): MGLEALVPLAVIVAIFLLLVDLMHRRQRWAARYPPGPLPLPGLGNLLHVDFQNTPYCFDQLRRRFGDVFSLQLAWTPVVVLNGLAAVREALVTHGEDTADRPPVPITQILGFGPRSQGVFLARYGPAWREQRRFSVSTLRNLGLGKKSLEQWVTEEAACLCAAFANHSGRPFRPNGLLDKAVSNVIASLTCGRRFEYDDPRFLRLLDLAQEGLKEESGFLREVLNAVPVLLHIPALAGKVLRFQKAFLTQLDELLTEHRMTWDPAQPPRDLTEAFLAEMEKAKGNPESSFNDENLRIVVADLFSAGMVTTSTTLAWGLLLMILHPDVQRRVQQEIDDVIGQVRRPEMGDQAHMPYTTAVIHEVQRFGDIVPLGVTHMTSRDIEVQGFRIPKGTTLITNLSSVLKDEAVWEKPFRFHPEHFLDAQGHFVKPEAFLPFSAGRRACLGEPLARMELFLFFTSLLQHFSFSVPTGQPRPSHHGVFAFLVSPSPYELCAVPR

The target of test [7] is Dual specificity protein kinase CLK4 (Homo sapiens) (UniProt Q9HAZ1). The test can be described thus: qHTS Assay for Inhibitors of CDC-like Kinase 4 (ADP-Glo Assay) (AID 1771). Also: potency is read from the fitted curve at half-maximal effect; nearly all actives have a fitted effect of over 70% in size. To be noted: recombinant CLK4, ADP-Glo luminescence; series mostly up to 80 µM. The procedure, abridged: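 ADP production was read by ADP-Glo luminescence after residual ATP depletion, following 1 h room-temperature reaction of 25 nM Clk4, 1 uM ATP and 100 uM RS peptide with MgCl2, EGTA, DTT and Triton X-100.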
Dual specificity protein kinase CLK4 (Homo sapiens), sequence (Q9HAZ1 whole entry, looked up): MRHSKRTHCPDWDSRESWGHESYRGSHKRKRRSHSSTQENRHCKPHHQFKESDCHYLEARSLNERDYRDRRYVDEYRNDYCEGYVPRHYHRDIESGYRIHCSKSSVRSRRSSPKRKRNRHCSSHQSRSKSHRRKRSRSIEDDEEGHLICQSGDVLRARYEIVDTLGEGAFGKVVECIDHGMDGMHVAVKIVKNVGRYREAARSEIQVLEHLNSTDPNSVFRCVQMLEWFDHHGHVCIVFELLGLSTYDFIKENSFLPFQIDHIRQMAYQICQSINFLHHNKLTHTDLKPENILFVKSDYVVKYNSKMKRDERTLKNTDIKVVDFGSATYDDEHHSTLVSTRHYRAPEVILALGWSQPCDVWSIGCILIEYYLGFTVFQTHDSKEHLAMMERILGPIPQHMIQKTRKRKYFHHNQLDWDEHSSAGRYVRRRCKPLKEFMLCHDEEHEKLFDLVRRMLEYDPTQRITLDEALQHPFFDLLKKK

A short description of test [8]: HepG2 viability counterscreen (readout 1: protease activity) against the NCATS DSHEA and TCM libraries (AID 1794841).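 Also: cells exposed to compounds for about 24 h before the protease read; 0% is about no effect.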 The settings on record: qHTS concentration series; series mostly up to 27.3 µM. The procedure, abridged:
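HepG2 cells (1,000 cells/well) attached ~4 h, then treated ~24 h at 37C with substances. Protease activity read by GF-AFC (25 uM final, 30 min, Ex/Em 380/510 nm); ATP content then by CellTiter-Glo luminescence.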

Test [9] in a line: Dual reporter qHTS for agonist of Pregnane X Receptor (hPXR) against the NCATS DSHEA and TCM libraries: Fluorescence readout (AID 1920058). Also: 0% is about no effect. To be noted: PXR dual reporter cells; series mostly up to 40 µM. An outline of the steps: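 Viability readout (CellTiter-Fluor, 405/540 nm, 1 h) from agonist-mode PXR dual reporter in hPXR-Luc HepG2 cells. Substances ~24 h, 37 °C, 5% CO2; rifampicin reference, tetraoctyl ammonium bromide cytotoxic control.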

Test [10] has as its target Cytochrome P450 2C19 (Homo sapiens) (UniProt P33261). In words: qHTS Assay for Inhibitors and Substrates of Cytochrome P450 2C19 (AID 899). Also: potency is read from the fitted curve at half-maximal effect; nearly all actives have a fitted effect of over 60% in size. The settings on record: recombinant CYP2C19, luciferin-H EGE luminescence; series mostly up to 57.1 µM. The procedure, abridged:
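Luminescent read-out of luciferin formed from Luciferin-H EGE (10uM, equal to KM). Enzyme 5nM in 50mM KPO4; compound added, 10 min at 37C, then NADPH regenerating system for 60 min at 37C. Full inhibition defined by 57uM ketoconazole.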

Test [11] concerns the target Estrogen receptor (Homo sapiens) (UniProt P03372). In words: qHTS assay for small molecule antagonists of estrogen receptor alpha signaling (AID 588513; active = well fitted curve in the direction sought with a large enough effect in the signal ratio, with a control signal flat, not every such curve was filed as active; the % refers to the signal ratio; also: % is scaled to controls: 0 for no effect and ±100 for the full control effect). To be noted: ER-alpha-UAS-bla HEK293, beta-lactamase ratio, antagonist mode; series mostly up to 76.9 µM. An outline of the steps: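 ER-alpha-UAS-bla GripTite HEK 293 cells in medium with 2% charcoal/dextran-treated FBS were preincubated 4 h at 37 C, dosed with compound (1:2 titration), stimulated with 0.5nM 17-beta-estradiol for 18 h, then read by CCF4 beta-lactamase fluorescence.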

Test [12] concerns the target Peroxisome proliferator-activated receptor gamma (Homo sapiens) (UniProt P37231). The test can be described thus: qHTS assay for small molecule agonists of peroxisome proliferator-activated receptor gamma signaling (AID 588536; active = well fitted curve in the direction sought with a large enough effect in the signal ratio, with a control signal flat, not every such curve was filed as active; the % refers to the signal ratio;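 also: 0% = DMSO basal wells and 100% = rosiglitazone at 2 µM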). To be noted: HEK293 PPARg-UAS-bla, beta-lactamase ratio, 16 h, percent of rosiglitazone response, DMSO as zero; series mostly up to 76.7 µM. An outline of the steps:
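Cells were plated and held 6–6.5 h at 37 C, then compounds were added as a titration series. After a further 16 h, CCF4 dye was loaded for 2 h at room temperature and emission at 460/530 nm recorded.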

A short description of test [13]: qHTS assay for small molecule antagonists of retinoid X receptor alpha signaling (AID 588546; active = well fitted inhibition curve with a large enough effect in the signal ratio, with a control signal flat, not every such curve was filed as active; the % refers to the signal ratio;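 also: cells stimulated with 9-cis-retinoic acid as agonist; % is scaled to controls: 0 for no effect and ±100 for the full control effect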). To be noted: HEK293T RXRa-UAS-bla, beta-lactamase ratio, antagonist mode; measured here: W530 green channel, cytotoxicity proxy. The procedure, abridged: (§1)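 Beta-lactamase reporter inhibition, read as CCF4 fluorescence ratio (ex 405, em 460/530 nm) after 2 h at RT. HEK293T UAS-bla cells, 2500/well, were stimulated with 9-cis-RA at 500 or 100 nM final alongside test compound for 18 h at 37 C.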

The target in test [14] is Retinoic acid receptor RXR-alpha (Homo sapiens) (UniProt P19793). The description is as above. The settings on record: HEK293T RXRa-UAS-bla, beta-lactamase ratio, antagonist mode. An outline of the steps:
as §1

The nature of test [15]: qHTS assay for small molecule activators of the p53 signaling pathway (AID 651743; active = well fitted activation curve with a large enough effect in the signal ratio, not every such curve was filed as active; the % refers to the signal ratio; also: % of control where 0% means no effect). To be noted: HCT-116 p53RE-bla, beta-lactamase FRET ratio, 16 h; activation: stronger effect = higher value. The procedure, abridged:
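Following 16 hours of compound exposure at 37 C, HCT-116 cells bearing the p53RE-bla reporter were loaded with LiveBLAzer B/G FRET substrate for 2 hours at room temperature and fluorescence intensity was recorded.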

The target of test [16] is Peroxisome proliferator-activated receptor alpha (Homo sapiens) (UniProt Q07869). In words: qHTS assay for small molecule agonists of the peroxisome proliferator-activated receptor alpha (PPARalpha) signaling pathway (AID 651778). Also: % of control where 0% means no effect. To be noted: PathHunter PPARalpha complementation, chemiluminescence, 6 h; max response: stronger effect = higher value. The procedure, abridged:
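Enzyme-fragment complementation assay in which ligand-bound PPARalpha translocates and forms an active enzyme that generates chemiluminescence. Cells were plated overnight, exposed to compound for 6 hr at 37 C, and then given detection reagent for 60 min at room temperature.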

Consider 21 molecules from PubChem BioAssay (NCATS).

Records with an inconclusive call do not appear. Calls of active or inactive are those of the source. Unless noted, calls follow the shape of the dose curve; as a rule, active = well fitted curve in the direction sought with a large enough effect; inconclusive = small, poorly fitted or top-dose-only effect, or another doubt; inactive = no such curve, though single readings can be large; an effect the other way counts as inactive or inconclusive.

Cytochrome P450 3A4 (Homo sapiens), sequence (P08684 whole entry, looked up): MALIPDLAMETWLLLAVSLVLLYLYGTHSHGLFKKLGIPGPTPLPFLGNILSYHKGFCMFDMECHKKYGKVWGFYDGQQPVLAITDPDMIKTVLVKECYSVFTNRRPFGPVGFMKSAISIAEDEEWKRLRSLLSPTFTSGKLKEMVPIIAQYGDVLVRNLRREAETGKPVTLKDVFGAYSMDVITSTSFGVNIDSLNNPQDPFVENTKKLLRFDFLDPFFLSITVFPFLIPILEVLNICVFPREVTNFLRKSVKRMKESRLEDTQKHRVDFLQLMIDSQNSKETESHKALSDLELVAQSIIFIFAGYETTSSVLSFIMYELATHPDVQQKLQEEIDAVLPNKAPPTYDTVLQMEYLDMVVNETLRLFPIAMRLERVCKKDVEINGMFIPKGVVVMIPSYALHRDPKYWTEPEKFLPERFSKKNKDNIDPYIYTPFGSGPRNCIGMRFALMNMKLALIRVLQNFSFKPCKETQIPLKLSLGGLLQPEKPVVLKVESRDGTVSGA
Peroxisome proliferator-activated receptor alpha (Homo sapiens), sequence (Q07869 whole entry, looked up, the tested form may be a part): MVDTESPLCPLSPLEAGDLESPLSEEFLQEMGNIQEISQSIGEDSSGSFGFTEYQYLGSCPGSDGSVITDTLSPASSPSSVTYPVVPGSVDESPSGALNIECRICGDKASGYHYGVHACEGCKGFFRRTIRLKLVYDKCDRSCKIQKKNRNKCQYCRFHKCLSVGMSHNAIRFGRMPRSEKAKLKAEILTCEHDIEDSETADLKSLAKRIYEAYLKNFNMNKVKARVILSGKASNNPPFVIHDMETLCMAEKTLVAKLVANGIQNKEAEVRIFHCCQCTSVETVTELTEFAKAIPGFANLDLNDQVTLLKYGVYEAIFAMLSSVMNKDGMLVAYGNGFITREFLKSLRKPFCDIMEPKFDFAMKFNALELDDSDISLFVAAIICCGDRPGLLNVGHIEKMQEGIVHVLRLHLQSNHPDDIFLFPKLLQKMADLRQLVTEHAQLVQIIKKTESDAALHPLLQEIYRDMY
Peroxisome proliferator-activated receptor gamma (Homo sapiens), sequence (P37231 whole entry, looked up): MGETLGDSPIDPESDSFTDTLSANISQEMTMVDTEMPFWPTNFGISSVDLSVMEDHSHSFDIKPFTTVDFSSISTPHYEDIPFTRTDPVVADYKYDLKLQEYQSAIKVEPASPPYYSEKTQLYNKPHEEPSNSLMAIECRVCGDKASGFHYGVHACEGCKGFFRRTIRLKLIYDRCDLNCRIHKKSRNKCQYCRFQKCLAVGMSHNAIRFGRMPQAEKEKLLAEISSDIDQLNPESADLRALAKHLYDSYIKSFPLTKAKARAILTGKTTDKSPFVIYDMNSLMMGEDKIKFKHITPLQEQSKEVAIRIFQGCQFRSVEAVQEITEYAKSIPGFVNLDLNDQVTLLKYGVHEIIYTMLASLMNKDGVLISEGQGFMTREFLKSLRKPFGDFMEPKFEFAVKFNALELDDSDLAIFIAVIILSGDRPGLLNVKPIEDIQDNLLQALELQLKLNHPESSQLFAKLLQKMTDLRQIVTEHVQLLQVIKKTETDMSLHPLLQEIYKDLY
Cytochrome P450 2C19 (Homo sapiens), sequence (P33261 whole entry, looked up): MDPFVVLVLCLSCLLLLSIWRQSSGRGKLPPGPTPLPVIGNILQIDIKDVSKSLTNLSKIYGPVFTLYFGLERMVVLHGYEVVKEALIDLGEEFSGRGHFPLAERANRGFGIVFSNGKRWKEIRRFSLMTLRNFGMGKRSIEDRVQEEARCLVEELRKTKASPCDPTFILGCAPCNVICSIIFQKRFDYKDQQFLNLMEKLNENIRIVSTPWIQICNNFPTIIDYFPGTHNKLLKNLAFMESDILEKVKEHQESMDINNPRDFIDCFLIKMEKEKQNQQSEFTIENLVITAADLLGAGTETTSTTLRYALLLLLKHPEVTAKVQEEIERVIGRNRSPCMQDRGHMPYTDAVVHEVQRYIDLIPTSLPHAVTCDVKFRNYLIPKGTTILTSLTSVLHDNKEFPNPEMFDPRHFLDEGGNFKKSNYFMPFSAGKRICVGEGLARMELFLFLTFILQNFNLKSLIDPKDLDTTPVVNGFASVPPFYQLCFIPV
3',5'-cyclic-AMP phosphodiesterase 4B (Homo sapiens), sequence (Q07343 whole entry, looked up): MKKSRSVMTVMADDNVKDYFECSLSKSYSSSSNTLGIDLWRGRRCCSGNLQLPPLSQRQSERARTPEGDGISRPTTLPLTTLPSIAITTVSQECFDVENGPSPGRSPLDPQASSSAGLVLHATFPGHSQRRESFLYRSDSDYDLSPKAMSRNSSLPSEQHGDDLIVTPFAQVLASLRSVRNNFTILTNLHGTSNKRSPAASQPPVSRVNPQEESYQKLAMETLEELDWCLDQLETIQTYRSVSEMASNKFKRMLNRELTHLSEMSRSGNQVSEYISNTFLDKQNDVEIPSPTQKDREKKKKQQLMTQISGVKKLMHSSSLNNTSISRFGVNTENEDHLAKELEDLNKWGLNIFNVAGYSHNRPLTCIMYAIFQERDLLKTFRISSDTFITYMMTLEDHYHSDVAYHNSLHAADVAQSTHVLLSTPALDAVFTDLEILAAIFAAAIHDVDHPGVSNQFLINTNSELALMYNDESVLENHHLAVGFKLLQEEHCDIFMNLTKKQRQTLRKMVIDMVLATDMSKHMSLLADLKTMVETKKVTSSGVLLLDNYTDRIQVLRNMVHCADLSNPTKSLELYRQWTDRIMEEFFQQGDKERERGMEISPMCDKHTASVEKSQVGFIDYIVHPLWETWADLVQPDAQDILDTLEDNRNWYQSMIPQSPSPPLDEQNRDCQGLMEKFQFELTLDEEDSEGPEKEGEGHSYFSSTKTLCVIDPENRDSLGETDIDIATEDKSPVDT
Estrogen receptor (Homo sapiens), sequence (P03372 whole entry, looked up): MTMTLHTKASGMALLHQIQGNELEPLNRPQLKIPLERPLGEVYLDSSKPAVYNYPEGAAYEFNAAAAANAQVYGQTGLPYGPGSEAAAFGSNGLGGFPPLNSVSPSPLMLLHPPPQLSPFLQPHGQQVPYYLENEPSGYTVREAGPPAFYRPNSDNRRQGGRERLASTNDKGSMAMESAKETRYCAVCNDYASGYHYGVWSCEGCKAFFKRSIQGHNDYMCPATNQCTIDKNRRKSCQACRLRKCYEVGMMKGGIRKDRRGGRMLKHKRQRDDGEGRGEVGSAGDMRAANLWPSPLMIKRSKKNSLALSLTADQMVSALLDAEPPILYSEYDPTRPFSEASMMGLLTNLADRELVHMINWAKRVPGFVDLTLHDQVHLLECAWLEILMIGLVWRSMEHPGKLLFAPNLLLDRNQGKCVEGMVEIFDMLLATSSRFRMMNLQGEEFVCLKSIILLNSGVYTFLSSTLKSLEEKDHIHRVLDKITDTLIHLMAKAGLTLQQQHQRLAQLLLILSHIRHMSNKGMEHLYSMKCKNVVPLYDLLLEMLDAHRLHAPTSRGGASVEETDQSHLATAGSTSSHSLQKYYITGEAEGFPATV

With `COc1ccccc1CNc1cc(-c2cccnc2)ncn1`, the Potency in [1] was 1 µM (active); in test [4], 0.631 µM (active); in [6], 5.01 µM (active); in [7], 31.6 µM (active). Further, the call in test [2] and in test [5] was inactive. Besides, the Potency result in test [3] is “inactive”.
In the case of `C=C1C[C@@]23CC[C@H]4[C@@](C)(CCC[C@@]4(C)C(=O)O[C@@H]4O[C@H](CO)[C@@H](O)[C@H](O)[C@H]4O)[C@@H]2CC[C@]1(O[C@@H]1O[C@H](CO)[C@@H](O)[C@H](O[C@@H]2O[C@H](CO)[C@@H](O)[C@H](O)[C@H]2O)[C@H]1O[C@@H]1O[C@@H](C)[C@H](O)[C@@H](O)[C@H]1O)C3`, the result in test [8] and in test [9] was inactive.
With `CC(C)c1ccc(C=O)cc1`, the outcome in test [8] was inactive.
In the case of `C=C(C)C(CC=C(C)C)CC12CC(CC=C(C)C)C(C)(C)C(CC=C(C)C)(C(=O)/C(=C(\O)c3ccc(O)c(O)c3)C1=O)C2=O` (stereo not drawn), in test [8], the outcome was inactive.
In the case of `CCCCCC/C=C\CCCCCCCC(=O)O`, in test [9], the outcome was inactive.
Regarding `CC1(C)CC[C@]2(C(=O)O)CC[C@]3(C)C(=CCC4[C@@]5(C)CC[C@H](O)[C@@](C)(CO)C5CC[C@]43C)[C@H]2C1` (stereo partly drawn), the molecule was classed as inactive in test [8] and in test [9].
Take `Cc1ccccc1-c1ccc2ncnc(-n3ccnc3)c2c1`: the results for the Potency in test [1], in [10] and in test [7] were 0.794 µM (active), 2 µM (active) and 7.08 µM (active), respectively.
As to `COc1cc(/C=C/c2ccccc2)oc(=O)c1`, the Potency in [4] is 15.8 µM (active). Also, the result in test [5], in test [12], in [8] and in test [9] was inactive. Moreover, the Potency result in test [11] was “inactive”. The values for the max response in test [13], in [14] and in test [16] were 21.7%, -7.15% (inactive) and -1.59% (inactive), respectively. In addition, the activation in test [15] was -4.84% (inactive).
For the molecule `O=C(O)CC(O)(C(=O)O)C(O)C(=O)O` (stereo not drawn), the outcome in [8] was inactive.
Still for that read-out and setting: the value for `C[C@@H]1O[C@@H](OC[C@H]2OC(Oc3c(-c4ccc(O)c(O)c4)oc4cc(O)cc(O)c4c3=O)[C@H](O)[C@@H](O)[C@@H]2O)[C@H](O)[C@H](O)[C@H]1O` (stereo partly drawn) was “inactive”.
In the case of `CC(C)=CCCC(C)(OC1OC(COC2OC(CO)C(O)C2O)C(O)C(O)C1O)C1CCC2(C)C1C(O)CC1C3(C)CCC(OC4OC(CO)C(O)C(O)C4OC4OC(CO)C(O)C(O)C4O)C(C)(C)C3CCC12C` (stereo not drawn), the outcome in [8] and in [9] was inactive.
As to `CC1(C)CC[C@]2(C(=O)O)CC[C@]3(C)C(=CCC4[C@@]5(C)CC[C@@H](O)C(C)(C)C5CC[C@]43C)C2C1` (stereo partly drawn), the result in [8] and in [9] was inactive.
For the molecule `CCCCCCCCCCCCCC(=O)OCC(O)CO` (stereo not drawn), the call in [8] and in test [9] was inactive.
Take `CCCCCCC/C=C/C(=O)CCc1ccc(O)c(OC)c1`: the molecule was classed as inactive in test [8] and in [9].
Consider `CC(C)(O)[C@@H]1CC[C@](C)([C@@H]2[C@H](O)C[C@]3(C)C4C[C@@H](O[C@H]5O[C@@H](CO)[C@H](O)[C@@H](O)[C@@H]5O)C5C(C)(C)[C@H](O[C@H]6OC[C@H](O)[C@@H](O)[C@@H]6O)CC[C@]56CC46CC[C@@]23C)O1` (stereo partly drawn), for which, in test [8], the result was inactive.
In the case of `OCC1=C[C@@H](O)[C@@H]2C=CO[C@@H](OC3O[C@H](CO)[C@@H](O)[C@H](O)[C@H]3O)[C@H]12` (stereo partly drawn), the call in [8] and in [9] was inactive.
For `CCCCCCCCCCCCCCCCCCCCCC(=O)O`, the outcome in test [8] and in test [9] was inactive.
With `CCCCCC(=O)CC`, the outcome in [8] was inactive.
As to `CC(=O)OC1CC2CCC1(C)C2(C)C` (stereo not drawn), the result in test [8] was inactive.
In the case of `OCCc1ccc(O)cc1`, the call in test [8] and in [9] was inactive.
In the case of `CC1=CCC(O)(C(C)C)CC1` (stereo not drawn), the molecule was classed as inactive in test [8] and in test [9].
